Assay outcomes: PubChem BioAssay, several laboratories
TRPM1 prom inh: inhibitors of MITF-dependent TRPM1 promoter reporter, primary screen, cell-based, SK-MEL-5, single point, luciferase | SK-MEL-5 TRPM1 promoter luciferase, 24 h | inhibition, % at 12.5 µM | actives 0.83% (n = 330,000);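 active = mean inhibition across replicates of 60% or more, whatever share of single replicates reaches that level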
TROY signal inh: inhibitors of TROY-driven NF-kB signaling, primary screen, Q293 LMP1-TROYcd cells, NF-kB luciferase, uHTS. Q293 LMP1-TROYcd NF-kB luciferase reporter, 4 h. inhibition, % at 10 µM. actives 0.98% (n = 360,000);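 active = compounds whose plate-normalised and pattern-corrected inhibition of the luciferase reporter signal at the single screening dose is 50% or more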
TWEAK-Fn14 inh: inhibitors of TWEAK-Fn14 signaling, primary screen, luciferase reporter cells, uHTS. inhibition, % at 10 µM. AID 1159606, 2016. actives 2% (n = 360,000). TWEAK-stimulated Fn14 reporter cells, luciferase luminescence, 8 h; in the data active = inhibition above about 50%
HIF-2a block: HIF-2a reporter inhibitors, primary screen, luminescence, 786-0 RCC cells; 786-0 RCC cells HIF-2a reporter, luciferase luminescence, overnight; inhibition, % at 18.8 µM; actives 0.72% (n = 360,000);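 active = inhibition of the luminescence signal of 40% or more relative to plate controls, in a single-dose primary screen at 18.75 µM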
Shn3 inh set2: reduction of Shn3 3'UTR firefly luciferase signal, primary screen, Schnurri-3 inhibitor project, cell-based, Clone20 osteoblasts, set 2. Clone20 osteoblast Shn3 3'UTR firefly luciferase, 24 h. inhibition, % at 12.5 µM. actives 0.52% (n = 360,000);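 active = mean inhibition of at least 75% with every replicate also reaching 75%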;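 note: 0% = median of neutral control wells and 100% = pilot-screen positive control compound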
EBV LMP1 NFkB: EBV LMP1-driven NF-kappaB luciferase reporter inhibitors, primary screen, cell-based, luminescence, single point; LMP1-induced NF-kappaB luciferase reporter cells; inhibition, % at 12.5 µM; actives 0.69% (n = 350,000); in the data active = inhibition above about 41%;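 note: 0% = neutral control wells and 100% = reference inhibitor control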
* = called active by the depositor. Sampled rows, rich in hits. Any-hit rate of the full collection: about 3.4%.

`CC12CN3CN(C1)CC(c1ccccc1)(C3)C2=O` gave TRPM1 prom inh 9, TWEAK-Fn14 inh 88*, HIF-2a block 6, Shn3 inh set2 -9 and EBV LMP1 NFkB 1.
For COc1cc2c(cc1OC)C(C(=O)NC(C)C)C1CCCCN1C2=O (centres undefined) the results were TRPM1 prom inh 11, TROY signal inh -3, TWEAK-Fn14 inh 0, HIF-2a block 12, Shn3 inh set2 8 and EBV LMP1 NFkB -2.
For CC(O)C1C=CC=CC(=O)OC2CC3OC4C5OC5(C)CCC4(COC(=O)C4OC4(C)C(O)CO1)C2(C)C31CO1 (centres undefined) the results were TRPM1 prom inh 70*, TROY signal inh 85*, TWEAK-Fn14 inh 99*, HIF-2a block 66*, Shn3 inh set2 92* and EBV LMP1 NFkB 84*.
CCN(CC)S(=O)(=O)c1ccc(NN=C(C#N)C#N)cc1 was read as TRPM1 prom inh -6, TROY signal inh 63*, TWEAK-Fn14 inh 67*, HIF-2a block 3, Shn3 inh set2 -3 and EBV LMP1 NFkB 32.
O=C(c1ccc(Cl)cc1)C1CCCN(Cc2cccc3ncccc23)C1 (centres undefined) was read as TRPM1 prom inh 16, TROY signal inh 16, TWEAK-Fn14 inh 25, HIF-2a block 11, Shn3 inh set2 86* and EBV LMP1 NFkB 10.
For Cc1ccccc1C(=O)N1Cc2cnnn2-c2ccccc2C1C#N (centres undefined) the results were TRPM1 prom inh -7, TROY signal inh -6, TWEAK-Fn14 inh 9, HIF-2a block 2, Shn3 inh set2 -2 and EBV LMP1 NFkB 2.
For CC(=O)NC(Cc1ccc(N(CCCl)CCCl)cc1)C(=O)NCC(=O)NCC(=O)O (centres undefined) the results were TRPM1 prom inh -3, TROY signal inh -24, TWEAK-Fn14 inh 35, HIF-2a block 4, Shn3 inh set2 -1 and EBV LMP1 NFkB 2.
`COc1cc2c(cc1OC)C13CCN4CC5=CCOC(CC(=O)O)C(C5CC41)C3N2` (centres undefined) gave TRPM1 prom inh 8, TROY signal inh -5, TWEAK-Fn14 inh 7, HIF-2a block 5, Shn3 inh set2 5 and EBV LMP1 NFkB 1.
For COc1ccc(CN2C(=O)NC(=O)/C(=C\c3ccco3)C2=O)cc1 the results were TRPM1 prom inh 13, TROY signal inh 15, TWEAK-Fn14 inh 20, HIF-2a block 42*, Shn3 inh set2 13 and EBV LMP1 NFkB 2.
For CC(=O)Nc1ccc(OC(=O)N(C)c2ccc(C)cc2)cc1 the results were TRPM1 prom inh 5, TROY signal inh -3, TWEAK-Fn14 inh 8, HIF-2a block 29, Shn3 inh set2 3 and EBV LMP1 NFkB -10.
For CCN1C(=O)C(=C/C=C/c2ccco2)C(=O)N(CC)C1=S the results were TRPM1 prom inh 1, TROY signal inh -4, TWEAK-Fn14 inh 14, HIF-2a block 18, Shn3 inh set2 -3 and EBV LMP1 NFkB 6.
Screening COC(=O)C1=C(c2ccc(F)cc2OCc2ccccc2)C[C@@H]2CC[C@H]1N2C(=O)NCCN1CCOCC1 returned TRPM1 prom inh 0, TROY signal inh -12, TWEAK-Fn14 inh -11, HIF-2a block 8, Shn3 inh set2 -24 and EBV LMP1 NFkB 2.
`C=CCN1CCc2cccc3c2[C@H]1Cc1ccc(O)c(O)c1-3` gave TRPM1 prom inh -1, TROY signal inh 11, TWEAK-Fn14 inh -35, HIF-2a block 16, Shn3 inh set2 17 and EBV LMP1 NFkB -9.
For CC(=O)c1c(O)n(-c2cccc(Cl)c2)c(=O)[nH]c1=O (tested in a mixture with another compound) the results were TRPM1 prom inh 3, TROY signal inh 10, TWEAK-Fn14 inh 0, HIF-2a block 9, Shn3 inh set2 -6 and EBV LMP1 NFkB 2.
Screening COC(=O)C1=C(c2ccccc2OCc2ccccc2)C[C@@H]2CC[C@H]1N2C(=O)NCCOc1ccccc1 returned TRPM1 prom inh 5, TROY signal inh -9, TWEAK-Fn14 inh 19, HIF-2a block 10, Shn3 inh set2 13 and EBV LMP1 NFkB -1.
`COc1ccc(/C=C2/C(=O)N(Cc3ccco3)C(=O)N(C(C)C)C2=O)cc1` gave TRPM1 prom inh -2, TROY signal inh 12, TWEAK-Fn14 inh -9, HIF-2a block 11, Shn3 inh set2 13 and EBV LMP1 NFkB 4.
`OC1C2CN3CN(C2)CC1(c1ccccc1)C3` (centres undefined) gave TRPM1 prom inh 1, TROY signal inh 6, TWEAK-Fn14 inh 8, HIF-2a block 24 and EBV LMP1 NFkB -4.
Screening O=C1NC(=O)N(Cc2ccccc2)C(=O)/C1=C/C=C/c1ccco1 returned TRPM1 prom inh 88*, TROY signal inh -3, TWEAK-Fn14 inh 15, HIF-2a block 38, Shn3 inh set2 59 and EBV LMP1 NFkB -32.
Screening CC(=O)OC1C(=O)OCC23CCC4(C)OC4C2OC2CC(OC(=O)C=CC=CC(=O)OCCC1C)C3(C)C21CO1 (centres undefined) returned TRPM1 prom inh 83*, TROY signal inh 84*, TWEAK-Fn14 inh 99*, HIF-2a block 72*, Shn3 inh set2 94* and EBV LMP1 NFkB 81*.
CC(C)N1C(=O)/C(=C/C=C/c2ccco2)C(=O)N(Cc2ccco2)C1=O was read as TRPM1 prom inh 71*, TROY signal inh -3, TWEAK-Fn14 inh 5, HIF-2a block 53*, Shn3 inh set2 52 and EBV LMP1 NFkB -22.
Screening CC(C)n1c(O)c(C2c3cc(Cl)ccc3Oc3[nH]c(=O)n(C(C)C)c(=O)c32)c(=O)[nH]c1=O (centres undefined) returned TRPM1 prom inh 102*, TROY signal inh 20, TWEAK-Fn14 inh 100*, HIF-2a block 94*, Shn3 inh set2 79 and EBV LMP1 NFkB 0.
Screening COC(=O)c1nc(-c2ccc3c(n2)C(=O)C(N)=C(OC)C3=O)c(N)c(-c2ccc(OC)c(OC)c2O)c1C returned TRPM1 prom inh 100*, TROY signal inh 27, TWEAK-Fn14 inh -3, HIF-2a block 37, Shn3 inh set2 46 and EBV LMP1 NFkB -4.
Screening COc1ccc2c3c1OC1C(O)C=CC4C(C2)[N+](C)(C)CCC341 (centres undefined) returned TRPM1 prom inh 13, TROY signal inh -4, TWEAK-Fn14 inh -6, HIF-2a block 5, Shn3 inh set2 -7 and EBV LMP1 NFkB 7.
For CC(=O)OC1(C)CC(C)C(=O)C(C(O)CC2CC(=O)NC(=O)C2)C1 (centres undefined) the results were TRPM1 prom inh 84*, TROY signal inh 86*, TWEAK-Fn14 inh 103*, HIF-2a block 77*, Shn3 inh set2 95* and EBV LMP1 NFkB 89*.
